In PubChem BioAssay (EPA / NIEHS):
Results filed as inconclusive are left out. Activity calls are given as the source filed them. The calls were made as follows: active = hit-call score of the fitted dose curve at least 0.9, where 1 is the maximum; inconclusive = response in the unintended direction; inactive = score below 0.9.

What was measured:
[1] = molecular target: human Matrix Metalloproteinase-9 (MMP9), MMP9 (gene 4318) (UniProt P14780); assay: NVS_ENZ_hMMP9: NovaScreen (NVS) Enzymatic Assay for human Matrix Metalloproteinase-9 (MMP9) (AID 2283190);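 also: cell-free recombinant MMP9 protease activity read by fluorescent substrate signal; active means inhibition seen as loss of fluorescence signal versus DMSO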
How it was run: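 Cell-free fluorescence-intensity enzyme activity assay using extracted protein, read 1 h after dosing. Loss of signal versus DMSO baseline indicates inhibition; primary screen in duplicate at 25 uM, actives followed up in concentration series.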

[2] = molecular target: human Matrix Metalloproteinase-2 (MMP2), MMP2 (gene 4313) (UniProt P08253); assay: NVS_ENZ_hMMP2: NovaScreen (NVS) Enzymatic Assay for human Matrix Metalloproteinase-2 (MMP2) (AID 2283184)
How it was run: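 Cell-free recombinant MMP2 activity with a fluorescent substrate, read 1 h after dosing. Primary screen in duplicate at 25 uM; actives then run in concentration series; loss of signal fitted versus DMSO.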

[3] = molecular target: human Matrix Metalloproteinase-3 (MMP3), MMP3 (gene 4314) (UniProt P08254); assay: NVS_ENZ_hMMP3: NovaScreen (NVS) Enzymatic Assay for human Matrix Metalloproteinase-3 (MMP3) (AID 2283185)
How it was run: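 Cell-free recombinant human MMP3 activity, fluorescence intensity read 1 h after dosing. Primary screen duplicate at 25 uM, actives retested in concentration series; loss of signal vs DMSO baseline.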

[4] = molecular target: human Protein Tyrosine Phosphatase Non-receptor Type 9 (PTPN9), PTPN9 (gene 5780) (UniProt P43378); assay: NVS_ENZ_hPTPN9: NovaScreen (NVS) Enzymatic Assay for human Protein Tyrosine Phosphatase Non-receptor Type 9 (PTPN9) (AID 2283209)
How it was run: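 Sf9-expressed enzyme in a cell-free assay, fluorescence read 1.33 h after dosing with mobility-shift separation of substrate and product. Tested at 25 uM in duplicate, then up to 50 uM; signal loss versus DMSO.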

[5] = molecular target: human Matrix Metalloproteinase-7 (MMP7), MMP7 (gene 4316) (UniProt P09237); assay: NVS_ENZ_hMMP7: NovaScreen (NVS) Enzymatic Assay for human Matrix Metalloproteinase-7 (MMP7) (AID 2283183)
How it was run: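 Cell-free fluorescence enzymatic assay read 1 h after compound addition, activity loss analyzed against DMSO. Primary duplicate testing at 25 uM; compounds meeting threshold rerun in singleton concentration-response up to 50 uM.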

[6] = molecular target: human Phosphodiesterase 4A1 (PDE4A1), PDE4A (gene 5141) (UniProt P27815); assay: NVS_ENZ_hPDE4A1: NovaScreen (NVS) Enzymatic Assay for human Phosphodiesterase 4A1 (PDE4A1) (AID 2283191)
How it was run: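 Cell-free recombinant human PDE4A1 with fluorescent substrate; product separated by electrophoretic mobility shift, 1 h. Screened at 25 uM, then up to 50 uM in concentration-response; loss of signal fitted against DMSO.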

[7] = molecular target: human Phosphodiesterase 5 (PDE5), PDE5A (gene 8654) (UniProt O76074); assay: NVS_ENZ_hPDE5: NovaScreen (NVS) Enzymatic Assay for human Phosphodiesterase 5 (PDE5) (AID 2283194)
How it was run: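 Recombinant human PDE5 with specific substrate, read 1 h after dosing by fluorescence with electrophoretic mobility-shift separation of substrate and product. Initial single-concentration duplicate screen at 25 uM, actives followed in concentration series; loss of activity versus DMSO.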

[8] = molecular target: Serine/threonine-protein phosphatase PP1-alpha catalytic subunit (Homo sapiens) (UniProt P62136); assay: NVS_ENZ_hPPP1CA: NovaScreen (NVS) Enzymatic Assay for human Protein Phosphatase 1 Aatalytic subunit Alpha (PPP1CA) (AID 2283200)
How it was run: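 Recombinant enzyme activity read by fluorescence with electrophoretic mobility shift separating substrate from product, 1.33 h after dosing; loss of signal vs DMSO baseline. Primary screen in duplicate at 25 uM; actives retested in concentration-response up to 50 uM.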

[9] = molecular target: Tyrosine-protein phosphatase non-receptor type 12 (Homo sapiens) (UniProt Q05209); assay: NVS_ENZ_hPTPN12: NovaScreen (NVS) Enzymatic Assay for human Protein Tyrosine Phosphatase Non-receptor Type 12 (PTPN12) (AID 2283204)
How it was run: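 Single-concentration duplicates (25 uM) preceded singleton concentration-response up to 50 uM for chemicals passing threshold. Cell-free recombinant PTPN12 activity was read 1.33 h after dosing via fluorescence after mobility-shift separation; loss of signal versus DMSO.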

[10] = molecular target: human Mitogen- and Stress-activated Protein Kinase-1 (Msk1), RPS6KA5 (gene 9252) (UniProt O75582); assay: NVS_ENZ_hMsk1: NovaScreen (NVS) Enzymatic Assay for human Mitogen- and Stress-activated Protein Kinase-1 (Msk1) (AID 2283187)
How it was run: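 Recombinant kinase with fluorescent substrate; product separated by electrophoretic mobility shift, read 1 h after dosing. Screened in duplicate at 25 uM; hits (e.g. ≥30% inhibition) tested in concentration–response up to 50 uM. DMSO baseline.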

[11] = molecular target: human Phosphodiesterase 10 (PDE10), PDE10A (gene 10846) (UniProt Q9Y233); assay: NVS_ENZ_hPDE10: NovaScreen (NVS) Enzymatic Assay for human Phosphodiesterase 10 (PDE10) (AID 2283195)
How it was run: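 Fluorescence/mobility-shift readout of PDE10A enzyme activity, taken 1 h post-dosing. Primary screen in duplicate at 25 uM; actives (e.g. ≥30% inhibition) retested as singleton concentration-response, top concentration 50 uM.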

[12] = molecular target: human Protein Tyrosine Phosphatase Non-receptor Type 4 (PTPN4), PTPN4 (gene 5775) (UniProt P29074); assay: NVS_ENZ_hPTPN4: NovaScreen (NVS) Enzymatic Assay for human Protein Tyrosine Phosphatase Non-receptor Type 4 (PTPN4) (AID 2283208)
How it was run: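 Cell-free assay of PTPN4 expressed in Sf9 cells, using a fluorescent substrate with product separated by mobility shift; read 1.33 h after dosing. Single-point screen at 25 uM, then concentration-response up to 50 uM. Loss of signal relative to DMSO.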

[13] = molecular target: cAMP-dependent protein kinase catalytic subunit alpha (Homo sapiens) (UniProt P17612); assay: NVS_ENZ_hPKA: NovaScreen (NVS) Enzymatic Assay for human Protein Kinase A (PKA) (AID 2283192)
How it was run: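 Recombinant human PKA with specific fluorescent substrate, product separated by electrophoretic mobility shift, read 1 h after dosing. Primary screen at 25 uM in duplicate; actives then run in concentration-response up to 50 uM, activity relative to DMSO.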

[14] = molecular target: human Phosphoinositide 3-kinase alpha (PI3Ka), PIK3CA (gene 5290) (UniProt P42336); assay: NVS_ENZ_hPI3Ka: NovaScreen (NVS) Enzymatic Assay for human Phosphoinositide 3-kinase alpha (PI3Ka) (AID 2283196)
How it was run: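 Enzyme activity as fluorescence after mobility-shift separation of substrate and product, 1 h reaction, recombinant human PI3Kα; concentration-response to 50 uM max for chemicals passing a 25 uM duplicate screen.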

[15] = molecular target: human Protein Tyrosine Phosphatase Non-receptor Type 1 (PTPN1), PTPN1 (gene 5770) (UniProt P18031); assay: NVS_ENZ_hPTPN1: NovaScreen (NVS) Enzymatic Assay for human Protein Tyrosine Phosphatase Non-receptor Type 1 (PTPN1) (AID 2283201)
How it was run: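 Cell-free fluorogenic-substrate activity assay on recombinant enzyme, read 1.33 h after dosing by fluorescence and electrophoretic mobility shift; loss of signal vs DMSO baseline. Primary screen in duplicate at 25 uM, hits then run in concentration-response up to 50 uM.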

[16] = molecular target: Tyrosine-protein phosphatase non-receptor type 13 (Homo sapiens) (UniProt Q12923); assay: NVS_ENZ_hPTPN13: NovaScreen (NVS) Enzymatic Assay for human Protein Tyrosine Phosphatase Non-receptor Type 13 (PTPN13) (AID 2283205)
How it was run: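 Cell-free assay of recombinant human PTPN13 with a fluorescent substrate, product separated by electrophoretic mobility shift and read 0.5 h after dosing. Primary screen at 25 uM in duplicate, then concentration-response up to 50 uM. Loss of signal fitted against DMSO.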

[17] = molecular target: Tyrosine-protein phosphatase non-receptor type 14 (Homo sapiens) (UniProt Q15678); assay: NVS_ENZ_hPTPN14: NovaScreen (NVS) Enzymatic Assay for human Protein Tyrosine Phosphatase Non-receptor Type 14 (PTPN14) (AID 2283206)
How it was run: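 Cell-free recombinant human PTPN14 with fluorescent substrate, read 0.5 h after dosing by fluorescence and electrophoretic mobility shift separating substrate from product. Primary screen at 25 uM in duplicate; hits run to 50 uM maximum; loss of signal versus DMSO.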

[18] = molecular target: human MAP Kinase-Activated Protein Kinase 2 (MAPKAPK2), MAPKAPK2 (gene 9261) (UniProt P49137); assay: NVS_ENZ_hMAPKAPK2: NovaScreen (NVS) Enzymatic Assay for human MAP Kinase-Activated Protein Kinase 2 (MAPKAPK2) (AID 2283178)
How it was run: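 Cell-free recombinant human MAPKAPK2 activity measured by fluorescence with electrophoretic mobility shift separation of substrate and product, 1 hr after dosing. Loss of signal versus DMSO; primary screen at 25 uM, concentration-response up to 50 uM.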

[19] = molecular target: Tyrosine-protein phosphatase non-receptor type 11 (Homo sapiens) (UniProt Q06124); assay: NVS_ENZ_hPTPN11: NovaScreen (NVS) Enzymatic Assay for human Protein Tyrosine Phosphatase Non-receptor Type 11 (PTPN11) (AID 2283202)
How it was run: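 Recombinant human PTPN11 activity on a fluorescent substrate, with substrate/product separated by electrophoretic mobility shift; read 0.5 h after dosing, loss of signal vs DMSO. Duplicate 25 uM screen, then concentration-response up to 50 uM.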

Measured: AC50

Chain of human Phosphodiesterase 10 (PDE10), PDE10A (gene 10846) (Q9Y233 whole entry, looked up): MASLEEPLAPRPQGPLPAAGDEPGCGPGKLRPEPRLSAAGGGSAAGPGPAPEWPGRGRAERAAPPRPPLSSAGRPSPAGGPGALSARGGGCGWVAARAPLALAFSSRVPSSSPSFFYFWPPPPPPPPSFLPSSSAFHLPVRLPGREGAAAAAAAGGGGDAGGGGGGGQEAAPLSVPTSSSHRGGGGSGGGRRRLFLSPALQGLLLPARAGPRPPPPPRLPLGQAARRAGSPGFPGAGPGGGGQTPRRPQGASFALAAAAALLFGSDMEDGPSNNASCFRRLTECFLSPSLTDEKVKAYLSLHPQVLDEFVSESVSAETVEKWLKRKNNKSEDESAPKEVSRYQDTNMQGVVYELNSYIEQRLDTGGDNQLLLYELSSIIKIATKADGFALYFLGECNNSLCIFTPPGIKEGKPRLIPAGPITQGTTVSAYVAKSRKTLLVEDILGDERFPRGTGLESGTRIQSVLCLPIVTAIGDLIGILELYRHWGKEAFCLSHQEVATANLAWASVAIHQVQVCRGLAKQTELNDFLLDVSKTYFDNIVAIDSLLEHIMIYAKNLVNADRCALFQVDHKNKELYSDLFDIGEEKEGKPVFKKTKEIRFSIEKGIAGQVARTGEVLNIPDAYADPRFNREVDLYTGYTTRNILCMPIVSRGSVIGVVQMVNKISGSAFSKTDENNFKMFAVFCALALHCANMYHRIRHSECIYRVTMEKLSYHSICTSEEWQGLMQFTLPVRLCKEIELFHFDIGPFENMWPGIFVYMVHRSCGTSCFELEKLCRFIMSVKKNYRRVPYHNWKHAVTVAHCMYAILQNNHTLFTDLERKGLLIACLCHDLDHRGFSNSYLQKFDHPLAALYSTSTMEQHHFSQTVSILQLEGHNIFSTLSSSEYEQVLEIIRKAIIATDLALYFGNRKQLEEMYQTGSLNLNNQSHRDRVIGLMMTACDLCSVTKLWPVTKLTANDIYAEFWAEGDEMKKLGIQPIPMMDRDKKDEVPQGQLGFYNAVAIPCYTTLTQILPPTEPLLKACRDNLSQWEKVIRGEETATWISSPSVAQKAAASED
Chain of human Matrix Metalloproteinase-2 (MMP2), MMP2 (gene 4313) (P08253 whole entry, looked up): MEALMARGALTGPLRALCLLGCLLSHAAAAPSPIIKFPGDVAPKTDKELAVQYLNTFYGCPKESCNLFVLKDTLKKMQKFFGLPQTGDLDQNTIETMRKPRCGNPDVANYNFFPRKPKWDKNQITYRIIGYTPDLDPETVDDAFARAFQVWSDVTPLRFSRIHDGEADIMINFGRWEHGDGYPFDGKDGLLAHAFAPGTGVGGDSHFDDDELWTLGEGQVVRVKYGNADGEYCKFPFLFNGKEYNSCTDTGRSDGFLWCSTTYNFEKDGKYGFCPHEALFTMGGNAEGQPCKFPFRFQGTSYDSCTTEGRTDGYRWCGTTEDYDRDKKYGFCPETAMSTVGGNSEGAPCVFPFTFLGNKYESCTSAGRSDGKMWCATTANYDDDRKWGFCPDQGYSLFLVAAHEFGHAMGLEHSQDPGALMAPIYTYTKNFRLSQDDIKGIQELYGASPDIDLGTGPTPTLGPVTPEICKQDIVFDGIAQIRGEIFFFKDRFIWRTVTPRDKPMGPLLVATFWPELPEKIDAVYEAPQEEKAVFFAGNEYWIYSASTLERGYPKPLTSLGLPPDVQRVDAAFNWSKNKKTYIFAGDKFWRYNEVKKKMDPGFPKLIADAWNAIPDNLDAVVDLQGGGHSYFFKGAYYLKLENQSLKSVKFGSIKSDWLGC
Chain of human Phosphodiesterase 4A1 (PDE4A1), PDE4A (gene 5141) (P27815 whole entry, looked up): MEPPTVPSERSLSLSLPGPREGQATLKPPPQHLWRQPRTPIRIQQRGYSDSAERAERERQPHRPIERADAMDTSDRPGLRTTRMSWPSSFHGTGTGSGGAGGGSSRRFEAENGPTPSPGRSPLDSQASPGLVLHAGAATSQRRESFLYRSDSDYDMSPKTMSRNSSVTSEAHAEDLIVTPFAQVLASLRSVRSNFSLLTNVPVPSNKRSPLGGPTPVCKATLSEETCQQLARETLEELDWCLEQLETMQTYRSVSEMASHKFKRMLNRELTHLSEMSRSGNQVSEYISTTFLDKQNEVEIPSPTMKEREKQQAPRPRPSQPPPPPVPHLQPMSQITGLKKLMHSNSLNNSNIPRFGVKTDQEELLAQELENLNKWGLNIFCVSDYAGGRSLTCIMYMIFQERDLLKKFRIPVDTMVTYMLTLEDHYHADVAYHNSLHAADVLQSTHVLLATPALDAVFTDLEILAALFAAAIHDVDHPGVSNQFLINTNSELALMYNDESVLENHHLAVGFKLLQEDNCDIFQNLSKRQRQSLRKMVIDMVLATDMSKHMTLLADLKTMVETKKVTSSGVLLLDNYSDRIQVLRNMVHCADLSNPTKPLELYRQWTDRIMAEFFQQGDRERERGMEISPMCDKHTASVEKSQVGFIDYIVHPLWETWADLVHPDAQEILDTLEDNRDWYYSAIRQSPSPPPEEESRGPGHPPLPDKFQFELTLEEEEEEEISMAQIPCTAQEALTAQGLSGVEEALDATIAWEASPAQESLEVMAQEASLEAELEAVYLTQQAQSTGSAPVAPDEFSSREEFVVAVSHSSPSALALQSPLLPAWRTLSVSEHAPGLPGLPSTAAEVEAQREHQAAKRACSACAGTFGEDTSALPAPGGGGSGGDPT
Chain of Tyrosine-protein phosphatase non-receptor type 11 (Homo sapiens) (Q06124 whole entry, looked up): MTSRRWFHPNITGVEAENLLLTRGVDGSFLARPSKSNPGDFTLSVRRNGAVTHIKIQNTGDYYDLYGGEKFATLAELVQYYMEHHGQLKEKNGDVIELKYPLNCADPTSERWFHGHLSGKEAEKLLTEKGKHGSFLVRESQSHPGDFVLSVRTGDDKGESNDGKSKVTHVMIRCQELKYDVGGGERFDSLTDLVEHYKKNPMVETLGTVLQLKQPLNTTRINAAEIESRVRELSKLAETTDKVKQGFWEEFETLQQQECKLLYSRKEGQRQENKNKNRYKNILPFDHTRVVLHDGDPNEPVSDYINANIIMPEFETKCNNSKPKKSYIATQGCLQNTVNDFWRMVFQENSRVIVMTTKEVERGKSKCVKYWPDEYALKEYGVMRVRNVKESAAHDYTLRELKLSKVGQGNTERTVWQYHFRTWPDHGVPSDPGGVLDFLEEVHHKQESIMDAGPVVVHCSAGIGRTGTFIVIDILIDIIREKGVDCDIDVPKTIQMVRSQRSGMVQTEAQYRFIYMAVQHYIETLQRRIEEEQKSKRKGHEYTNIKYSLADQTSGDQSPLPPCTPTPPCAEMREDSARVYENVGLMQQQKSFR
Chain of human Matrix Metalloproteinase-9 (MMP9), MMP9 (gene 4318) (P14780 whole entry, looked up): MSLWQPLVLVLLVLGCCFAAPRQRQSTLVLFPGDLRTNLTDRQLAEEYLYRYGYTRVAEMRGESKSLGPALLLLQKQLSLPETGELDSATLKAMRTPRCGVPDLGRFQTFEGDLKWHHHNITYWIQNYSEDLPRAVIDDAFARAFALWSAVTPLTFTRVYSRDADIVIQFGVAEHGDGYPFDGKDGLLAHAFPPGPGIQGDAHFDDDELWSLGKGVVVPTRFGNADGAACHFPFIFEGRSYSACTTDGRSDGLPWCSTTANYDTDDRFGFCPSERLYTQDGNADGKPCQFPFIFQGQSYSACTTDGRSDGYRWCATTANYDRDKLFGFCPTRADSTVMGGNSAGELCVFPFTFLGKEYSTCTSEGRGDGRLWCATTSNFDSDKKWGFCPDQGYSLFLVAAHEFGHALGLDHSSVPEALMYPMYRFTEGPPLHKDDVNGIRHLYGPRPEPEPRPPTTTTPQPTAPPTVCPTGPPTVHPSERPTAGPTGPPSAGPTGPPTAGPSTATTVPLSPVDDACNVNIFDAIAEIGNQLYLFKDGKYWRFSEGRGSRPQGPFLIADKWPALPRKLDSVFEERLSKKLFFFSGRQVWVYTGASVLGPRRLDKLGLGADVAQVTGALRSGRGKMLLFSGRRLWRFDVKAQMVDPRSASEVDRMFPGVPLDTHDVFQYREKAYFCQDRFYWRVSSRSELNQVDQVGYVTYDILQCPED
Chain of human Protein Tyrosine Phosphatase Non-receptor Type 4 (PTPN4), PTPN4 (gene 5775) (P29074 whole entry, looked up): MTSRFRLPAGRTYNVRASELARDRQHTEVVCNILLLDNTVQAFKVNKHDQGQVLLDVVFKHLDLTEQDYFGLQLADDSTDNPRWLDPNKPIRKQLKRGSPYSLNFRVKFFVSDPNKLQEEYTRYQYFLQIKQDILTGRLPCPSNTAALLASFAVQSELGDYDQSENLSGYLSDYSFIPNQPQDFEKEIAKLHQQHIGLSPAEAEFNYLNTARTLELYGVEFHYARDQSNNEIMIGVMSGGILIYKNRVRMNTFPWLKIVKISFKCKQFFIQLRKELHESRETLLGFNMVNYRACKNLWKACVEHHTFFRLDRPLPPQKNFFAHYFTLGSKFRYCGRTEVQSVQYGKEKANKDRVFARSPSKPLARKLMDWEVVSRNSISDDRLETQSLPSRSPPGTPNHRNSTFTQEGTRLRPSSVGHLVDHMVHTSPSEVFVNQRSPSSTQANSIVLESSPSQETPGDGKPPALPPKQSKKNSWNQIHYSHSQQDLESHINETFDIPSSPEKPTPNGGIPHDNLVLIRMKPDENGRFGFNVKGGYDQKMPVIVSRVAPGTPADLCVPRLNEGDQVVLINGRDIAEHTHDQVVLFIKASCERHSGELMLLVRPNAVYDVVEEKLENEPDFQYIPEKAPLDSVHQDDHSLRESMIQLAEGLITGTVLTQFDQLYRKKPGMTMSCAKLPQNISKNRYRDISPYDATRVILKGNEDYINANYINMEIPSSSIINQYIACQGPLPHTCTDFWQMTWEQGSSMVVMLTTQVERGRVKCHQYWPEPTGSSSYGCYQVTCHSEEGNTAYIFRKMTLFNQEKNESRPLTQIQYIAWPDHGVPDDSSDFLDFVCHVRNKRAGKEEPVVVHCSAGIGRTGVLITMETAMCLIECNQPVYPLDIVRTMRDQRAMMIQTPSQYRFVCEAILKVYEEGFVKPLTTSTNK

Fc1ccccc1[C@@H](F)COC1CCC(Nc2ncnc3[nH]ncc23)CC1 (stereo not given in full)
inactive: [1]

CCc1cc(SCc2sc(-c3ccc(C(F)(F)F)cc3)nc2CN2CCN(c3ccc(OC)cc3)CC2)ccc1OCC(=O)O
inactive: [3]
active: [2] 19.8 µM | [1] 8.8 µM

CCCCC(CC)COC(=O)c1ccc(C(=O)OCC(CC)CCCC)cc1 (stereo not given)
inactive: [2] | [1] | [4]

CCCCCCc1ccc(O)cc1O
active: [6] 39.2 µM
inactive: [5] | [7] | [8]

Cc1[nH]cnc1C[C@H]1CCc2c(C)c3ccccc3n2C1=O
active: [3] 29.9 µM
inactive: [9]

CC(C)CCO
inactive: [5] | [3]

C=CC(=C)CCC=C(C)C
active: [5] 6.56 µM

O=C(O)CC(O)C(=O)O (stereo not given)
active: [12] 39.2 µM
inactive: [10] | [6] | [11]

COc1ccc2sc(C(=O)Nc3nnn[nH]3)c(OC(C)C)c2c1
active: [3] 46.7 µM | [13] 13.2 µM | [7] 0.476 µM | [14] 0.192 µM

Cc1ccc(N)cc1O
not listed: [1] | [2] | [3] | [5] | [11] | [18] | [19]
inactive: all other assays above

CCOCCOCCOCCO
active: [5] 28.2 µM

O=C(O)c1cc(N=Nc2ccc(S(=O)(=O)Nc3ccccn3)cc2)ccc1O
active: [1] 7.16 µM | [11] 5.28 µM
not listed: [3] | [5] | [8] | [10] | [15]
inactive: all other assays above

COC(=O)CC(=O)OC
inactive: [1] | [6]
active: [2] 7.18 µM

CC[C@H](C)C(=O)O[C@H]1C[C@@H](C)C=C2C=C[C@H](C)[C@H](CC[C@@H]3C[C@@H](O)CC(=O)O3)[C@H]21
inactive: [5] | [2] | [1] | [7] | [14] | [19] | [4]

NC(=O)NO
inactive: [1]

Nc1ccc(Nc2ccccc2)cc1
inactive: [18]

O=C(O)c1cccc(Oc2ccccc2)c1
active: [16] 0.119 µM
not listed: [1] | [2] | [3] | [10] | [15] | [17] | [18]
inactive: all other assays above
